# In PubChem BioAssay AID2662 (National Center for Advancing Translational Sciences (NCATS), 2010):
# About 110 (0.038%) of roughly 290,000 compounds were called active. A call without a number means that no potency is given here. Inconclusive results (about 3%) are left out. Calls follow the shape of the dose curve; as a rule, active = well fitted inhibition curve with a large enough effect in the polarisation, with a control signal flat (not every such curve was filed as active); inconclusive = small, poorly fitted or top-dose-only effect, or effect the other way, or a change in a side signal; inactive = no such curve, though single readings can be large or run the other way; the % refers to the polarisation. Only a selection was taken, and actives are over-represented in it overall.
# Biological target: Histone-lysine N-methyltransferase 2A (Homo sapiens) (UniProt Q03164)
# Experiment: qHTS Fluorescence Polarization Assay for Inhibitors of MLL CXXC domain - DNA interaction
# Conditions: MLL-CXXC / FITC-HOXA9 DNA fluorescence polarization; series mostly up to 115 µM
# Excerpt: NIH Chemical Genomics Center [NCGC] NIH Molecular Libraries Probe Production centers Network [MLPCN] MLPCN Grant: DA027717-01A1 Assay Submitter (PI): John Bushweller NCGC Assay Overview: The MLL (Mixed Lineage Luekemia) gene is involved in chromosomal translocation that results in either acute lymphoid leukemia (ALL) or acute myeloid leukemia (AML). Chromasomal translocation of MLL gene is responsible for the fusion of N-terminal MLL to more than 60 different partner genes in frame. Many of the MLL partner genes contain transcription activation domains or function as transcriptional activators. Despite the heterogeneity of fusion partners, the N-terminus of MLL fusion proteins always consists of the N-terminal menin binding motif and the CXXC domain. The MLL-CXXC domain specifically recognizes unmethylated CpG sequences of the HOX-A gene. Disruption of the MLL-CXXC and HOX-A gene interaction leads to down regulation of HOX-A gene expression and may potentially reverse leukemogenesis. We have miniaturized and optimized an in-vitro assay to screen for inhibitors of the MLL-CXXC domain and HOX-A DNA interaction, which could have utility in MLL fusion leukemias.
# The affinity purified MLL-CXXC domain, unlabeled HOX-A9 DNA strand, fluorescein (FLSN) labeled HOX-A9 DNA strand were kindly supplied by the laboratory of Dr. John Bushweller, University of Virginia. All reagents were stored in single use aliquots at -80C. Assay Reagents: Assay buffer: 50 mM TRIS-HCl pH 7.5, 50 mM NaCl, 1 mM DTT. Add 0.05% BSA prior to reaction setup. Assay Procedure: 1.Dispense 1 ul of a 7 uM MLL-CXXC solution prepared in assay buffer into column 1-48. 2.Transfer 23 nl of compounds and unlabeled HOX-A9 per well. 3.Incubate for 5 minutes at ambient. 4.Dispense 1ul of a 50 nM FLSN-HOX-A9 solution prepared in assay buffer into columns 1-48 5.Centrifuge for 30 seconds at 1000 RPM. 6.Incubate for 30 minutes at ambient. 7.Read using the Envision reader fluorescent polarization protocol.
# Potency is read from the fitted curve at half-maximal effect.
# Histone-lysine N-methyltransferase 2A (Homo sapiens), sequence (Q03164 whole entry, looked up, the tested form may be a part): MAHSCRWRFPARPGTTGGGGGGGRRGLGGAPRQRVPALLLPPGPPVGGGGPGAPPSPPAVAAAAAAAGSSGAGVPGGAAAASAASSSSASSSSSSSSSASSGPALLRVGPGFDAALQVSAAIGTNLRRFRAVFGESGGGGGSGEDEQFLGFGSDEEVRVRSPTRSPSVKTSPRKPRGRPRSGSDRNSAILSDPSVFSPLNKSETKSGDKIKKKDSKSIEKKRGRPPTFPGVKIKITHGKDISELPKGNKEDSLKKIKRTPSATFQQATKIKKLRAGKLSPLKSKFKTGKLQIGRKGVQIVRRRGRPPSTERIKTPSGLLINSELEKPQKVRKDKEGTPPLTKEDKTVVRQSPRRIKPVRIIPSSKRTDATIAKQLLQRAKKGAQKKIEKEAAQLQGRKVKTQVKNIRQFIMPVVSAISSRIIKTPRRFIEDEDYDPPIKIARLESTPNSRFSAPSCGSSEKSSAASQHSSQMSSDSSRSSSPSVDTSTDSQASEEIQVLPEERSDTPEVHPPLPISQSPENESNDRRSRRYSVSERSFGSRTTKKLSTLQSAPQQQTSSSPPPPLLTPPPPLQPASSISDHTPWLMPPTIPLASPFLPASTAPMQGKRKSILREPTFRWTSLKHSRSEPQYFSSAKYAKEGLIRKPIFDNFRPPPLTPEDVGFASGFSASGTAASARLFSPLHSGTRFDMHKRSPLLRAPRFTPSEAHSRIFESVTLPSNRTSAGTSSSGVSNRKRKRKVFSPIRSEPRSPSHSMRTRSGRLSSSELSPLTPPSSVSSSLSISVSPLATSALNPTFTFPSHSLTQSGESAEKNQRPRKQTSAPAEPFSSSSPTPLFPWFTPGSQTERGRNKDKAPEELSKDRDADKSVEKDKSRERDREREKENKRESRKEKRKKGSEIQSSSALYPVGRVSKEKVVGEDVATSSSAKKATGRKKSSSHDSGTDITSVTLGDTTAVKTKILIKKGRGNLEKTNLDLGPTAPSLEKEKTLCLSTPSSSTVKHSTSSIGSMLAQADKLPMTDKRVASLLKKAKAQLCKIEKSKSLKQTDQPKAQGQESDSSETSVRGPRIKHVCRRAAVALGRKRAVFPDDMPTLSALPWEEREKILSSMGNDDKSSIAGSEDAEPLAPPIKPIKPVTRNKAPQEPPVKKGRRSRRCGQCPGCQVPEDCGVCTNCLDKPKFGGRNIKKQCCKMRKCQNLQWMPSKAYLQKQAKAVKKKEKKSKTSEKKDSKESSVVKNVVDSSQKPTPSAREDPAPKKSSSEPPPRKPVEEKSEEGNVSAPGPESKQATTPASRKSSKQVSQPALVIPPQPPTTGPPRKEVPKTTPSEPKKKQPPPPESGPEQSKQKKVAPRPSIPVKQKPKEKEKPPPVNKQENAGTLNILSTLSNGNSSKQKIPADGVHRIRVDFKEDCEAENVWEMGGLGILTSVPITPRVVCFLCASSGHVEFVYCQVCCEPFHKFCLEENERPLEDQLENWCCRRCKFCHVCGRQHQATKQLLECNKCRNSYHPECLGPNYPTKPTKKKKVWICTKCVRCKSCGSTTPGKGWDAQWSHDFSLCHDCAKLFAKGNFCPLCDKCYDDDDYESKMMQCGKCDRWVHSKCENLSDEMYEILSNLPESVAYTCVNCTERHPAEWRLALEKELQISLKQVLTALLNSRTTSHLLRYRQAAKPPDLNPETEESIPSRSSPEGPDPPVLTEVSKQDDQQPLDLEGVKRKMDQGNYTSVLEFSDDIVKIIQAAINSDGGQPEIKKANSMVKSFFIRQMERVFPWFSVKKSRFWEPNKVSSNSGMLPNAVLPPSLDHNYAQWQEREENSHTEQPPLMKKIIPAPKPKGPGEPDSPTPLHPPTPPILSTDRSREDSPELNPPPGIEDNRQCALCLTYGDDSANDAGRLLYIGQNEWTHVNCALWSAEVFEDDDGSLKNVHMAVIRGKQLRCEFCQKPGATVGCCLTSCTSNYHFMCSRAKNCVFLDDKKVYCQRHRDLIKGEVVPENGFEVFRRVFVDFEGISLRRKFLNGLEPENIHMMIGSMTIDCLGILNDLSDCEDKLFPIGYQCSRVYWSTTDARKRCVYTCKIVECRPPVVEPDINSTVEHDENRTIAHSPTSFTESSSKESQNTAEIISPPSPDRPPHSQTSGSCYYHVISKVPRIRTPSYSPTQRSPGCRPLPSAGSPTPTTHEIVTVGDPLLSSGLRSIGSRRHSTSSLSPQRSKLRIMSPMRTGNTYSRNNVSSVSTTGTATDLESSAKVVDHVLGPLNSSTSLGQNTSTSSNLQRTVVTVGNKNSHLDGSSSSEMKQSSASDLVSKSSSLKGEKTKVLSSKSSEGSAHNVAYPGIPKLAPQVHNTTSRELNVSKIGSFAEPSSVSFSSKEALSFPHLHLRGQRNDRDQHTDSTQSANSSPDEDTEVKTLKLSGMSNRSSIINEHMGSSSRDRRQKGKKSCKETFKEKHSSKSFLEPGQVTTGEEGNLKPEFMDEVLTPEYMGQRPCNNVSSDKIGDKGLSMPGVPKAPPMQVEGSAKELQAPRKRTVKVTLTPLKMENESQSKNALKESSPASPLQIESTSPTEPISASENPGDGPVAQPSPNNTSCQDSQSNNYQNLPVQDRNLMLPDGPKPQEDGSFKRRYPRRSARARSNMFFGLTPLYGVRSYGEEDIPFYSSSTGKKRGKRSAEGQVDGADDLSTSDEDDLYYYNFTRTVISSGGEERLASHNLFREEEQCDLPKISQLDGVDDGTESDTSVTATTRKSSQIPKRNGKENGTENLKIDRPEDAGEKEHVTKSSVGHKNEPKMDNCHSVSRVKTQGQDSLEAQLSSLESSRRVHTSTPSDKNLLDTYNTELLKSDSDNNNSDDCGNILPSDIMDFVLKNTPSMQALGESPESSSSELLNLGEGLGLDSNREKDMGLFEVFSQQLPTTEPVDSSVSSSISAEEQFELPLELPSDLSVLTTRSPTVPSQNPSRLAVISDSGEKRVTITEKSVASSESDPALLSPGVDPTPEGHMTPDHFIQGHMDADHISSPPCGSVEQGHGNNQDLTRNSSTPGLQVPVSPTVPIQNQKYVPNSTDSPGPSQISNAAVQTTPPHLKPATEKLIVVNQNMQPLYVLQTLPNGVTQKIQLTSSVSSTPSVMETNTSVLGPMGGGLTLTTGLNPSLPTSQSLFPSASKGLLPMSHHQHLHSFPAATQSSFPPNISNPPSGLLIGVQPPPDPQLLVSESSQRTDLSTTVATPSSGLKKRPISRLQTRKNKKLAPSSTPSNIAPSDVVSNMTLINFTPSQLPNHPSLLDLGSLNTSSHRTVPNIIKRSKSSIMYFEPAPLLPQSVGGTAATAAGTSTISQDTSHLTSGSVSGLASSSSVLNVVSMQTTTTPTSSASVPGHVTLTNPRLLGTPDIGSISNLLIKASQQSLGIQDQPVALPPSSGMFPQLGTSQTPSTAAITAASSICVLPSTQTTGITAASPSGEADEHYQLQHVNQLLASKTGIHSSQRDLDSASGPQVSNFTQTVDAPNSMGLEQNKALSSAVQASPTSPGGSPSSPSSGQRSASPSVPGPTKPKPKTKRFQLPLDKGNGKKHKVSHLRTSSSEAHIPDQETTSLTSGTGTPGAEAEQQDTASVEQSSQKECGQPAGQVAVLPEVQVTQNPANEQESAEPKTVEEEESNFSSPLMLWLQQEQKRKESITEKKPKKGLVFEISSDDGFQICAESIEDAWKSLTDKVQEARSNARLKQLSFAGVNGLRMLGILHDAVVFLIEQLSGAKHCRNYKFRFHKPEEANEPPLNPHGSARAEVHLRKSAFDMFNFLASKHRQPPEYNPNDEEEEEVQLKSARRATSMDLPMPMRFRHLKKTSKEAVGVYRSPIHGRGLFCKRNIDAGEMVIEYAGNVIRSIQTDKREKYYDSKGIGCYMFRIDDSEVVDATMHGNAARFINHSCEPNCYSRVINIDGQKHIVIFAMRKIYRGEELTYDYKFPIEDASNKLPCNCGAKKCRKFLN
row,SMILES,Potency
1,COc1ccc(CNS(=O)(=O)c2ccc(NC(=O)N3CCCCC3)cc2)cc1,inactive
2,CC(C)c1ccc(/C=C2\NC(=O)NC2=O)cc1,inactive
3,Cc1cccc(S(=O)(=O)N2CN(CC3CCCO3)c3nc4ccccc4nc32)c1 (centres undefined),inactive
4,CC(=O)c1ccc(NC(=O)Cn2c(=O)oc3ccccc32)cc1,inactive
5,Cc1ccc(S(=O)(=O)c2nc(-c3cccs3)oc2NCc2cccnc2)cc1,inactive
6,CC(C)(C)c1ccc(C(=O)N2CCN(CCNC(=O)C(=O)Nc3ccc(F)cc3)CC2)cc1,inactive
7,O=C(Nc1cccc(-n2cnnn2)c1)c1cccnc1,inactive
8,COc1cc(CN2CCCC(C(=O)c3ccc(SC)cc3)C2)cc(Cl)c1O (centres undefined),inactive
9,Cc1ccc(CNC(=O)C(=O)c2cn(CC(=O)N3CCCC3)c3ccccc23)cc1,inactive
10,O=C(CCS(=O)(=O)c1ccc2c(c1)NC(=O)CS2)NCc1ccccc1Cl,inactive
11,Cc1cccn2c(=O)c3cc(C(=O)NCCN4CCOCC4)c(=N)n(Cc4cccnc4)c3nc12,inactive
12,O=C(c1ccccc1)N1CCN(C(=O)c2cc3nc(-c4ccccc4)cc(C(F)(F)F)n3n2)CC1,inactive
13,O=C(Nc1nnc(S(=O)(=O)N2CCCCCC2)s1)c1cccc(Br)c1,inactive
14,C=CC1(C)CC(=O)C2(O)C(C)(O1)C(OC(C)=O)C(O)C1C(C)(C)CCC(O)C12C (centres undefined),inactive
15,Cc1csc(NC(=O)CSc2nc(=O)cc(N)n2-c2ccc(F)cc2)n1,inactive
16,CCN(CC)c1ccc(C(=O)Nn2c(C)nc3ccccc3c2=O)cc1,inactive
17,CC(=O)N(C)c1ccc(NC(=O)Nc2cccc3ccccc23)cc1,inactive
18,COc1ccc2c(c1OC)C(=O)N(c1ccc(O)cc1)C2,inactive
19,O=C1CCC(C(=O)N2CCN(c3ccccc3Cl)CC2)CN1CC1CCCCC1 (centres undefined),inactive
20,COc1ccc(CNc2cc(C)cc(C)c2)cc1OC,inactive
21,COc1ccc(S(=O)(=O)/N=C2\C=C(NS(=O)(=O)c3ccccc3)C(=O)c3ccccc32)cc1,25.1 µM (active)
22,O=C(COc1ccc(Cl)cc1Cl)N/N=C/c1ccccn1,inactive
23,C=C1C(=CC=C2CCC[C@@]3(C)[C@@H]2CC[C@H]3[C@H](C)CCCC(C)C)C[C@@H](O)C[C@@H]1O,inactive
24,NC(=O)Cn1cc(/C=N\NS(=O)(=O)c2ccccc2)c2ccccc21,inactive
25,Cc1cc(=O)oc2c3c(cc(OCC(=O)N[C@H](C(=O)O)c4ccccc4)c12)OC(C)(C)CC3,inactive

row,SMILES,Potency
1,O=S(=O)(c1ccc(Br)c2ccccc12)N1CCOCC1,inactive
2,Cc1cccc(NS(=O)(=O)c2ccc([N+](=O)[O-])cc2)n1,inactive
3,O=C(NCCCn1ccnc1)c1cc(Br)c(Br)s1,inactive
4,O=C(NCc1ccncc1)C(=O)NCC1OCCN1S(=O)(=O)c1ccc(Br)cc1 (centres undefined),inactive
5,Cc1ccc(-c2noc(CNC(=O)c3ccoc3C)n2)cc1,inactive
6,O=C(CCS(=O)(=O)c1ccccc1)NC1CCCC1,inactive
7,O=C(CNC(=O)[C@@H]1Cc2ccccc2CN1)NC1CCCCC1,inactive
8,COCCC(=O)N1CCC(Oc2ccc(C(=O)NCc3ccon3)cc2)CC1,inactive
9,Cc1cccc(CN2CCC(n3nccc3NC(=O)c3ccccc3C)CC2)n1,inactive
10,Cc1c(CNCCc2ccccc2)c(C(=O)O)c(C)n1-c1ccccc1,inactive
11,Cc1cccc(N(C)C(=O)CN2C(=O)COc3ccc(S(=O)(=O)N4CCCCCC4)cc32)c1,inactive
12,CCC(C)(C)n1nnnc1C(c1ccc(OC)c(OC)c1)N1CCN(C(=O)c2ccco2)CC1 (centres undefined),inactive
13,Cc1ccc(C(=O)NCC(=O)OCc2nnc(-c3ccccc3)o2)cc1,inactive
14,Cc1cc(C)cc(N(CCC#N)C(=O)CN2C(=O)NC3(CCCC3)C2=O)c1,inactive
15,Cc1c(S(=O)(=O)N2CC(C)CC(C)C2)c(=O)n(C)c(=O)n1C (centres undefined),inactive
16,COc1ccc(N(C(=O)CNC(=O)c2ccco2)C(C(=O)NCC2CCCO2)c2ccccc2)cc1Cl (centres undefined),inactive
17,CCN(CC(=O)Nc1ccc2c(c1)OCO2)S(=O)(=O)c1ccccc1,inactive
18,COc1ccc(CCNS(=O)(=O)c2cn(C)nc2C)cc1,inactive
19,S=C(Nc1ccc(Cl)cc1Cl)N1CCCC1,inactive
20,CC1CCC(NS(=O)(=O)c2ccc3c(c2)CC(=O)N3)CC1 (centres undefined),inactive
21,NC(=O)C(=O)N/N=C/c1ccc([N+](=O)[O-])o1,inactive
22,Cc1ccc(S(=O)(=O)N/N=C(\c2ccccc2)C2CC2)cc1,inactive
23,Cc1cn([C@H]2CC(F)[C@@H](CO)O2)c(=O)[nH]c1=O (some centres undefined),inactive
24,C[C@H](C(=O)CC(=O)OC(C)(C)C)[C@H](O)c1ccc(C(F)(F)F)cc1,inactive
25,O=C(NCc1ccccc1)C(c1ccccc1)N(C(=O)c1csnn1)c1ccc(F)cc1 (centres undefined),inactive

row,SMILES,Potency
1,Cc1cc(-c2nnc(SCC(=O)Nc3ccc(S(N)(=O)=O)cc3)n2N)n[nH]1,inactive
2,O=C(CN1CCC(NC(=O)C2CC2)CC1)Nc1ccccc1[N+](=O)[O-],inactive
3,CSc1ccccc1OCc1cc(C(=O)N2C[C@H]3CC[C@H]2C3)no1,inactive
4,C/C=C/C=N/NC(=O)c1ccncc1,inactive
5,CN(C(=O)c1ccccc1)c1nccnc1C#N,inactive
6,CC(=O)N(CC(O)CO)c1c(I)c(C(=O)NCC(O)CO)c(I)c(C(=O)NCC(O)CO)c1I (centres undefined),inactive
7,C/C(=N\NC(=O)c1ccoc1C)c1ccccc1O,inactive
8,O=C(NCc1ccncc1)C1CCN(C(=O)c2cccc(Cl)c2)CC1,inactive
9,CCN1C(=NCC(C)C)N[C@@H](CCc2ccccc2)[C@H](C(=O)NCC(C)C)[C@H]1C,inactive
10,O=C(O)c1ccccc1C(=O)NC1=NN(c2ccccc2)CC1,inactive
11,CC(C)=CCN1CCN(Cc2cc3ccccc3[nH]2)CC1CCO (centres undefined),inactive
12,O=C(NCCN1CCOC1=O)C1CCC(=O)N(CCc2ccc(Cl)cc2)C1 (centres undefined),inactive
13,Cc1ccc(NC(=O)CSc2cccc3cccnc23)c(C)c1,inactive
14,COC(=O)c1ccc(CNC(=O)C2CCC(=O)N(Cc3cccc(F)c3)C2)cc1 (centres undefined),inactive
15,COc1ccccc1OCC(=O)Nc1c2c(nn1-c1ccc(F)cc1)CS(=O)(=O)C2,inactive
16,CC(=O)NC(Cc1c[nH]c2ccccc12)C(=O)NCCc1ccccc1 (centres undefined),inactive
17,COc1ccc2nc(C)cc(Nc3cccc(C(=O)O)c3)c2c1,inactive
18,CC(=O)N[C@@H](C)C(=O)N1CCC(n2nccc2NC(=O)CCCc2ccccc2)CC1,inactive
19,O=C(Nc1cccc(C(F)(F)F)c1)c1cc(Br)cc(Br)c1O,inactive
20,S=C(NCCC1=CCCCC1)Nc1ccccc1,inactive
21,COCCN1CCN(C(=O)c2cc(COc3ccc(F)cc3Cl)on2)CC1,inactive
22,COc1ccccc1CCNC(=O)c1c(C)nn(CC(C)C)c1Cl,inactive
23,COc1cc(C)c(C)cc1S(=O)(=O)N1CCCc2ccccc21,inactive
24,Cc1ccc(NC(=O)NC(=O)c2ccccc2)cc1F,inactive
25,COc1ccccc1C(=O)NC(CCSC)C(=O)NNC(=O)c1csc(N2CCOCC2)n1 (centres undefined),inactive

row,SMILES,Potency
1,O=C(O)C(c1ccccc1)N1C(=O)/C(=C\c2ccc(-c3cccc(Cl)c3)o2)SC1=S (centres undefined),inactive
2,COc1ccc(NS(=O)(=O)c2cc(C(=O)Nc3ccccc3C(=O)O)ccc2C)cc1,inactive
3,O=S1(=O)CCO[C@H]2Cc3ccccc3[C@H]2N1Cc1ccccc1,inactive
4,O=C(O)c1ccc(S(=O)(=O)N2CCOCC2)o1,inactive
5,Cc1ccc(C(C(=O)NCC2CCCO2)N(C(=O)c2snc(C(N)=O)c2N)c2ccc(C(C)C)cc2)o1 (centres undefined),inactive
6,CCOC(=O)[C@@H]1[C@H]2COc3ccc(Br)cc3[C@H]2N2C(=O)N(c3ccc(Cl)cc3)C(=O)[C@@]12C,inactive
7,CCc1nc2nc(C)c(NS(=O)(=O)c3ccc4c(c3)CCCC4)c(=O)n2[nH]1,inactive
8,Cc1cc(C)c(C(=O)CSc2nc(C)cc(=O)[nH]2)c(C)c1,inactive
9,COc1cc([N+](=O)[O-])cc([N+](=O)[O-])c1NC(=O)N1CCOCC1,inactive
10,CCOC(=O)c1c(C)[nH]c(C(=O)NCCN2CCOCC2)c1C,inactive
11,Cc1cccc(-c2noc(CCC(=O)NC3CCCC3)n2)c1,inactive
12,O=C(NCCc1ccccn1)c1nc(Cn2cc([N+](=O)[O-])cn2)no1,inactive
13,CCOC(=O)Cn1c(O)c(N=NC(=O)CNC(=O)Cc2ccccc2)c2ccccc21,inactive
14,O=C(NC(=S)Nc1ccc(Cl)c(C(=O)O)c1)c1cncc(Br)c1,inactive
15,O=C(NC1CCN(S(=O)(=O)c2ccc(F)cc2)CC1)c1ccccc1,inactive
16,O=C(Cc1ccc(Cl)cc1)NC(=S)Nc1ccccc1O,inactive
17,CC(C)(O)c1ccccc1CC[C@H](SCC1(CC(=O)O)CC1)c1cccc(/C=C/c2ccc3ccc(Cl)cc3n2)c1,inactive
18,CC(=O)c1nn(-c2cccc(C(F)(F)F)c2)c(=O)[nH]c1=O,inactive
19,COc1ccc(C)cc1N(C(=O)Cn1nnc(-c2ccc(C)o2)n1)C(C(=O)NC1CCCC1)c1ccncc1 (centres undefined),inactive
20,Cc1cccc(C)c1-n1c(C)cc(/C=C2\C(=O)NN(c3ccccc3)C2=O)c1C,inactive
21,COc1ccc(C(=O)Nc2ccc(C(=O)NCC3CCCO3)cc2)c(OC)c1OC (centres undefined),inactive
22,C#CCOc1ccc(/C=C2/C(=O)NN(c3ccccc3)C2=O)cc1OC,inactive
23,Cc1cnc(C(=O)Oc2cccc(Cl)c2Cl)cn1,inactive
24,COCC1CCN(C(=O)C2CCC(=O)N(CC3CCCCC3)C2)CC1 (centres undefined),inactive
